Results from PubChem BioAssay AID1159580 (chemical genetic matrix, 2015).
Hit rate of the full screen: of about 5,500 compounds, about 2,000 (36%) were called active. Inconclusive results (about 18%) are left out. No stated cut-off is given here; in the data, active means normalized growth mostly below about 0.91 (no sharp cut-off); inconclusive means no clear call, values can overlap the other calls; inactive means mostly above about 0.92. Some of the results follow.

Assay: chemical genetic growth profiling, strain panel (AID 1159580);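 further: tested at 20 µM; growth read once vehicle control cultures reached saturation at 30 °C; 1 = growth at the plate median or of vehicle wells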
Conditions: S. cerevisiae deletion strains, growth OD

Measured: normalized growth

Cc1cc2c(s1)Nc1ccccc1N=C2N1CCN(C)CC1
inactive: locus YHR030C, strain SLT2, stronger effect = lower value 0.975 | locus YHR079C, strain IRE1, stronger effect = lower value 0.976 | locus YJL095W, strain BCK1, stronger effect = lower value 1.01 | locus YJR066W, strain TOR1, stronger effect = lower value 0.944 | locus YLR113W, strain HOG1, stronger effect = lower value 1.05 | locus YNL183C, strain NPR1, stronger effect = lower value 0.969 | locus YOR231W, strain MKK1, stronger effect = lower value 1 | locus YPL256C, strain CLN2, stronger effect = lower value 1.03
